{"source": "paper PMC11006913", "assay_in_all_cases": "PBM; 200 nM protein, PBS", "conditions_in_all_cases": "dsDNA, one strand shown", "key": {"[1]": {"target": "HOXC10 (Homo sapiens, UniProt Q9NYD6 254-340)", "sequence (Q9NYD6 254-340)": "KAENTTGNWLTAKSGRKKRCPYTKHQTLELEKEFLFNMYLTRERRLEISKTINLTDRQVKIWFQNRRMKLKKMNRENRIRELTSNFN"}, "[2]": {"target": "HOXC9 (Homo sapiens, UniProt P31274 178-260)", "sequence (P31274 178-260)": "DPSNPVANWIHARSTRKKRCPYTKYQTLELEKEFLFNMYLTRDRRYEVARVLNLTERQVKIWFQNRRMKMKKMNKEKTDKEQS"}, "[3]": {"target": "HOXD13 (Homo sapiens, UniProt P35453 263-343, T313R)", "sequence (P35453 263-343 T313R)": "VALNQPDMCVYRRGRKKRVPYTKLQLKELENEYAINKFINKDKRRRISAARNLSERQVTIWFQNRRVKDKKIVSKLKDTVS"}, "[4]": {"target": "HOXD13 (Homo sapiens, UniProt P35453 263-343, T313A)", "sequence (P35453 263-343 T313A)": "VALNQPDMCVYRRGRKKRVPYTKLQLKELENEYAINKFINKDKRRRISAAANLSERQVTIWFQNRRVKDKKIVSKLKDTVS"}, "[5]": {"target": "HOXD13 (Homo sapiens, UniProt P35453 263-343)", "sequence (P35453 263-343)": "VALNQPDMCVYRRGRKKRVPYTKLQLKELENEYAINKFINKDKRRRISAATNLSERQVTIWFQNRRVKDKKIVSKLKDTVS"}, "[6]": {"target": "NKX3-2 (Homo sapiens, UniProt P78367 192-278, P234S)", "sequence (P78367 192-278 P234S)": "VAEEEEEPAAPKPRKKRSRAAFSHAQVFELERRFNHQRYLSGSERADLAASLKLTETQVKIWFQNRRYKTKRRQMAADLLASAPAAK"}, "[7]": {"target": "NKX3-2 (Homo sapiens, UniProt P78367 192-278)", "sequence (P78367 192-278)": "as the sequence (P78367 192-278 P234S) above, with S43P counted along it"}}}
{"sequence": "GATAATTA", "values": [{"measurement": "binding signal", "setting": "[1]", "value": "12.2 upbm affinity estimate (log intensity, higher = more binding, comparable within an allelic series)"}, {"measurement": "binding signal", "setting": "[2]", "value": "12.8 upbm affinity estimate (log intensity, higher = more binding, comparable within an allelic series)"}]}
{"sequence": "ATAATTAC", "values": [{"measurement": "binding signal", "setting": "[1]", "value": "12.4 upbm affinity estimate (log intensity, higher = more binding, comparable within an allelic series)"}, {"measurement": "binding signal", "setting": "[2]", "value": "13 upbm affinity estimate (log intensity, higher = more binding, comparable within an allelic series)"}]}
{"sequence": "AATTAATG", "values": [{"measurement": "binding signal", "setting": "[1]", "value": "12.2 upbm affinity estimate (log intensity, higher = more binding, comparable within an allelic series)"}, {"measurement": "binding signal", "setting": "[2]", "value": "12.8 upbm affinity estimate (log intensity, higher = more binding, comparable within an allelic series)"}]}
{"sequence": "ATAATTAA", "values": [{"measurement": "binding signal", "setting": "[1]", "value": "12.5 upbm affinity estimate (log intensity, higher = more binding, comparable within an allelic series)"}, {"measurement": "binding signal", "setting": "[2]", "value": "12.9 upbm affinity estimate (log intensity, higher = more binding, comparable within an allelic series)"}]}
{"sequence": "AGTAATTA", "values": [{"measurement": "binding signal", "setting": "[1]", "value": "12.3 upbm affinity estimate (log intensity, higher = more binding, comparable within an allelic series)"}, {"measurement": "binding signal", "setting": "[2]", "value": "13 upbm affinity estimate (log intensity, higher = more binding, comparable within an allelic series)"}]}
{"sequence": "GTTAATTA", "values": [{"measurement": "binding signal", "setting": "[1]", "value": "12.3 upbm affinity estimate (log intensity, higher = more binding, comparable within an allelic series)"}, {"measurement": "binding signal", "setting": "[2]", "value": "12.8 upbm affinity estimate (log intensity, higher = more binding, comparable within an allelic series)"}, {"measurement": "binding signal", "setting": "[3]", "value": "10.7 upbm affinity estimate (log intensity, higher = more binding, comparable within an allelic series)"}, {"measurement": "binding signal", "setting": "[4]", "value": "11.6 upbm affinity estimate (log intensity, higher = more binding, comparable within an allelic series)"}]}
{"sequence": "CTAATTAA", "values": [{"measurement": "binding signal", "setting": "[1]", "value": "12.2 upbm affinity estimate (log intensity, higher = more binding, comparable within an allelic series)"}, {"measurement": "binding signal", "setting": "[2]", "value": "12.6 upbm affinity estimate (log intensity, higher = more binding, comparable within an allelic series)"}, {"measurement": "binding signal", "setting": "[3]", "value": "10.8 upbm affinity estimate (log intensity, higher = more binding, comparable within an allelic series)"}, {"measurement": "binding signal", "setting": "[5]", "value": "11.8 upbm affinity estimate (log intensity, higher = more binding, comparable within an allelic series)"}, {"measurement": "binding signal", "setting": "[4]", "value": "11.6 upbm affinity estimate (log intensity, higher = more binding, comparable within an allelic series)"}]}
{"sequence": "GTAATTAC", "values": [{"measurement": "binding signal", "setting": "[1]", "value": "12.5 upbm affinity estimate (log intensity, higher = more binding, comparable within an allelic series)"}, {"measurement": "binding signal", "setting": "[2]", "value": "13.1 upbm affinity estimate (log intensity, higher = more binding, comparable within an allelic series)"}]}
{"sequence": "CGTAATTA", "values": [{"measurement": "binding signal", "setting": "[1]", "value": "12.3 upbm affinity estimate (log intensity, higher = more binding, comparable within an allelic series)"}, {"measurement": "binding signal", "setting": "[2]", "value": "12.8 upbm affinity estimate (log intensity, higher = more binding, comparable within an allelic series)"}]}
{"sequence": "GCTAATTA", "values": [{"measurement": "binding signal", "setting": "[2]", "value": "12.6 upbm affinity estimate (log intensity, higher = more binding, comparable within an allelic series)"}, {"measurement": "binding signal", "setting": "[6]", "value": "11.7 upbm affinity estimate (log intensity, higher = more binding, comparable within an allelic series)"}, {"measurement": "binding signal", "setting": "[7]", "value": "11.7 upbm affinity estimate (log intensity, higher = more binding, comparable within an allelic series)"}]}
{"sequence": "AATTAATA", "values": [{"measurement": "binding signal", "setting": "[1]", "value": "12.2 upbm affinity estimate (log intensity, higher = more binding, comparable within an allelic series)"}, {"measurement": "binding signal", "setting": "[2]", "value": "12.7 upbm affinity estimate (log intensity, higher = more binding, comparable within an allelic series)"}, {"measurement": "binding signal", "setting": "[3]", "value": "10.9 upbm affinity estimate (log intensity, higher = more binding, comparable within an allelic series)"}, {"measurement": "binding signal", "setting": "[5]", "value": "11.7 upbm affinity estimate (log intensity, higher = more binding, comparable within an allelic series)"}, {"measurement": "binding signal", "setting": "[4]", "value": "11.7 upbm affinity estimate (log intensity, higher = more binding, comparable within an allelic series)"}]}
{"sequence": "GGTAATTA", "values": [{"measurement": "binding signal", "setting": "[1]", "value": "12.5 upbm affinity estimate (log intensity, higher = more binding, comparable within an allelic series)"}, {"measurement": "binding signal", "setting": "[2]", "value": "13.1 upbm affinity estimate (log intensity, higher = more binding, comparable within an allelic series)"}, {"measurement": "binding signal", "setting": "[6]", "value": "11.7 upbm affinity estimate (log intensity, higher = more binding, comparable within an allelic series)"}, {"measurement": "binding signal", "setting": "[7]", "value": "11.7 upbm affinity estimate (log intensity, higher = more binding, comparable within an allelic series)"}]}
{"sequence": "GCAATTAA", "values": [{"measurement": "binding signal", "setting": "[1]", "value": "12.4 upbm affinity estimate (log intensity, higher = more binding, comparable within an allelic series)"}, {"measurement": "binding signal", "setting": "[2]", "value": "13.1 upbm affinity estimate (log intensity, higher = more binding, comparable within an allelic series)"}]}
{"sequence": "TAATTATA", "values": [{"measurement": "binding signal", "setting": "[1]", "value": "12.3 upbm affinity estimate (log intensity, higher = more binding, comparable within an allelic series)"}, {"measurement": "binding signal", "setting": "[2]", "value": "12.8 upbm affinity estimate (log intensity, higher = more binding, comparable within an allelic series)"}, {"measurement": "binding signal", "setting": "[3]", "value": "10.7 upbm affinity estimate (log intensity, higher = more binding, comparable within an allelic series)"}]}
{"sequence": "TTAATTAA", "values": [{"measurement": "binding signal", "setting": "[1]", "value": "12.4 upbm affinity estimate (log intensity, higher = more binding, comparable within an allelic series)"}, {"measurement": "binding signal", "setting": "[2]", "value": "12.8 upbm affinity estimate (log intensity, higher = more binding, comparable within an allelic series)"}]}
{"sequence": "GTAATTAA", "values": [{"measurement": "binding signal", "setting": "[1]", "value": "12.7 upbm affinity estimate (log intensity, higher = more binding, comparable within an allelic series)"}, {"measurement": "binding signal", "setting": "[2]", "value": "13.2 upbm affinity estimate (log intensity, higher = more binding, comparable within an allelic series)"}]}
{"sequence": "TAATTAAA", "values": [{"measurement": "binding signal", "setting": "[1]", "value": "12.7 upbm affinity estimate (log intensity, higher = more binding, comparable within an allelic series)"}, {"measurement": "binding signal", "setting": "[2]", "value": "13 upbm affinity estimate (log intensity, higher = more binding, comparable within an allelic series)"}, {"measurement": "binding signal", "setting": "[3]", "value": "10.8 upbm affinity estimate (log intensity, higher = more binding, comparable within an allelic series)"}, {"measurement": "binding signal", "setting": "[5]", "value": "11.8 upbm affinity estimate (log intensity, higher = more binding, comparable within an allelic series)"}, {"measurement": "binding signal", "setting": "[4]", "value": "11.7 upbm affinity estimate (log intensity, higher = more binding, comparable within an allelic series)"}]}
{"sequence": "AATTAATT", "values": [{"measurement": "binding signal", "setting": "[1]", "value": "12.2 upbm affinity estimate (log intensity, higher = more binding, comparable within an allelic series)"}, {"measurement": "binding signal", "setting": "[2]", "value": "12.8 upbm affinity estimate (log intensity, higher = more binding, comparable within an allelic series)"}]}
{"sequence": "CATAATTA", "values": [{"measurement": "binding signal", "setting": "[1]", "value": "12.3 upbm affinity estimate (log intensity, higher = more binding, comparable within an allelic series)"}, {"measurement": "binding signal", "setting": "[2]", "value": "12.8 upbm affinity estimate (log intensity, higher = more binding, comparable within an allelic series)"}]}
{"sequence": "TAATTACA", "values": [{"measurement": "binding signal", "setting": "[1]", "value": "12.3 upbm affinity estimate (log intensity, higher = more binding, comparable within an allelic series)"}, {"measurement": "binding signal", "setting": "[2]", "value": "12.8 upbm affinity estimate (log intensity, higher = more binding, comparable within an allelic series)"}]}
{"sequence": "CTTAATTA", "values": [{"measurement": "binding signal", "setting": "[1]", "value": "12.2 upbm affinity estimate (log intensity, higher = more binding, comparable within an allelic series)"}, {"measurement": "binding signal", "setting": "[2]", "value": "12.6 upbm affinity estimate (log intensity, higher = more binding, comparable within an allelic series)"}]}
{"sequence": "AATAATTA", "values": [{"measurement": "binding signal", "setting": "[1]", "value": "12.2 upbm affinity estimate (log intensity, higher = more binding, comparable within an allelic series)"}, {"measurement": "binding signal", "setting": "[2]", "value": "12.7 upbm affinity estimate (log intensity, higher = more binding, comparable within an allelic series)"}]}
{"sequence": "ATTAATGA", "values": [{"measurement": "binding signal", "setting": "[1]", "value": "12.5 upbm affinity estimate (log intensity, higher = more binding, comparable within an allelic series)"}, {"measurement": "binding signal", "setting": "[2]", "value": "13 upbm affinity estimate (log intensity, higher = more binding, comparable within an allelic series)"}, {"measurement": "binding signal", "setting": "[3]", "value": "10.7 upbm affinity estimate (log intensity, higher = more binding, comparable within an allelic series)"}, {"measurement": "binding signal", "setting": "[5]", "value": "11.9 upbm affinity estimate (log intensity, higher = more binding, comparable within an allelic series)"}, {"measurement": "binding signal", "setting": "[4]", "value": "11.7 upbm affinity estimate (log intensity, higher = more binding, comparable within an allelic series)"}]}
